HRas wt GTP: human HRas wildtype GTP binding, change in either direction | GTP binding activity, % at 10 µM | actives 0.14% (n = 190,000) | GST-Ras wt beads, Bodipy-FL-GTP binding, flow cytometry; actives lie on both sides | P01112;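 active means GTP binding activity at least 20% away from the 100% baseline, either lowered as inhibitor or raised as activator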;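 further: 0% = unlabeled GTP competition control and 100% = no-compound control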
Rab7 wt GTP bind: modulators of GTP binding to dog Rab7 wildtype GTPase | actives 0.055% (n = 190,000) | GTP binding activity (percent of control), % at 10 µM | GST-Rab7 beads, fluorescent GTP binding, flow cytometry; actives lie on both sides; untreated = 100%, excess cold GTP = 0%;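 active means fluorescent GTP binding to Rab7 beads changed by at least 20 points from the 100% baseline, either direction, mostly lower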;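 further: median green fluorescence of bound Bodipy-FL-GTP per Rab7 bead population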
Rab2 wt GTP: changes GTP binding to wildtype dog Rab2A, up or down. actives 0.19% (n = 190,000). GST-Rab2 wt beads, Bodipy-GTP binding, flow cytometry. P61105. AID 760. GTP binding activity, % at 10 µM;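 active means GTP binding activity at least 20 points away from 100%, either lowered or raised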;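 further: 0% = beads with excess unlabeled GTP and 100% = no-compound control corrected for plate trend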
Rac1 wt GTP bind: human Rac1 wildtype GTP binding, inhibitors and activators; actives 0.27% (n = 190,000); GTP binding activity (% of control), % at 10 µM; AID 757; GST-Rac1 beads, fluorescent GTP binding, flow cytometry; actives lie on both sides; 0 = cold GTP competed, 100 = untreated;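 active means GTP binding activity at least 20 points away from the 100% control level, either lower or higher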
Cdc42 wt GTP: human Cdc42 wildtype GTP binding change, either direction; GST-Cdc42 beads, Bodipy-GTP binding, flow cytometry; actives lie on both sides; percent activity (GTP binding), % at 10 µM; actives 0.2% (n = 190,000);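 active means percent activity GTP binding at least 20 points away from the 100% baseline, either down as inhibitor or up as activator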;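 further: median bead fluorescence of bound Bodipy-FL-GTP at 100 nM; 0% = excess unlabeled GTP control and 100% = no compound control; below 100% means less GTP binding so inhibitor and above means activator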
Target sequence (P60953 whole entry, looked up): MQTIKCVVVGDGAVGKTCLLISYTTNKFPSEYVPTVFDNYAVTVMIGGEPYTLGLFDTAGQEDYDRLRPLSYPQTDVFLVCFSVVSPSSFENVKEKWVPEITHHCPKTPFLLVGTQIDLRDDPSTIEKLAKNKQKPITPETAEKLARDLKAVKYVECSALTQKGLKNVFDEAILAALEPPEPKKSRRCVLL
Rac1 mut GTP: alters GTP binding to activated mutant human Rac1 | GST-Rac1 activated beads, fluorescent GTP binding, flow cytometry; actives lie on both sides; 100% means binding = to untreated wells | percent activity (GTP binding), % at 10 µM | actives 0.11% (n = 190,000) | AID 764;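 active means GTP binding at least 20 percentage points away from the 100% baseline, in either direction, so actives lie on both sides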
Active calls of the source: *; [ ] = another dose, or the depositor's remark. A selection: hits, their analogues and other compounds. The true share with any hit is near 0.37%.

SMILES	HRas wt GTP	Rab7 wt GTP bind	Rab2 wt GTP	Rac1 wt GTP bind	Cdc42 wt GTP	Rac1 mut GTP
CC(C)Cn1cc(Cl)c(=O)n(CC(C)C)c1=O	100	103	99	101	97	97
Cc1ccc(-n2c(=O)cc(N3CCc4ccccc4C3)[nH]c2=O)cc1	107	104	107	126*[activator]	110	106
CCC(=O)Nc1nc(-c2ccc3c(c2)OCCO3)cs1	100	102	101	103	103	100
O=C(Cc1csc(NC(=O)c2ccc(F)cc2)n1)NO	97	103	100	102	97	98
CCc1nnc2c(N(C)C)nc3ccccc3n12	89	88	85	76*	92	91
OCCNc1ncnc2c1sc1nc(N3CCOCC3)c3c(c12)CCC3	91	91	86	94	91	94
NS(=O)(=O)c1ccc(-c2ccc(/C=C3\C(=O)Nc4cc(Cl)ccc43)o2)cc1	76*	94	76*	68*	73*	87
CCOC(=O)Cc1csc(NC(=O)CSc2nc(-c3ccccc3)c(C#N)c(=O)[nH]2)n1	84	86	85	88	84	79*
CCOC(=O)N1C=CC(C)=C[C@@H]2[C@@H](N3C(=O)c4ccccc4C3=O)C(=O)N21	102	98	99	109	103	102
NC(=O)NOCc1ncc(C(F)(F)F)cc1Cl	111	105	113	120*[activator]	117	104
COc1ccc(OC)c(S(=O)(=O)Nc2ccc(O)c(Sc3ncn[nH]3)c2)c1	39*	21*	35*	31*	36*	36*
CCn1c(=N)c(S(=O)(=O)c2ccccc2)cc2c(=O)n3ccccc3nc21	91	95	89	87	88	94

Bioassay records: PubChem, NMMLSC
